Inconclusive results are not listed. The source made the active and inactive calls. Calls follow the shape of the dose curve; as a rule, active = well fitted inhibition curve with a large enough effect; inconclusive = small, poorly fitted or top-dose-only effect; inactive = flat fitted curve, though single readings scatter.
system: Zika virus NS2B-NS3 protease (unlinked complex); test: Confirmatory screen GU AMC qHTS for Zika virus inhibitors (AID 1347153); details: Recombinant NS2B-NS3 protease, AMC substrate fluorescence; series mostly up to 57.1 µM; also: nearly all actives have a fitted effect of over 70% in size
Text: Assay Submitters (PI): Avindra Nath, Ph.D., National Institute of Neurological Disorders and Stroke (NINDS), Bethesda, MD Radhakrishnan Padmanabhan, Ph.D., Georgetown University (GU), Washington D.C. Zika Virus causes congenital defects, including microcephaly and is associated with Guillain-Barre syndrome, eningoencephalitis and myelitis in infected adult. […] Using a target-based approach, we hope to establish a screening paradigm to uncover novel, cell-active NS2B-NS3 protease (Zika Virus) specific inhibitors from NCATS' collection of small molecules using qHTS. […] Active compounds in the primary screen are re-acquired and re-screened to confirm NS2B-NS3 protease inhibition. Early Translation Branch (ETB) National Center for Advancing Translational Sciences (NCATS), Rockville, MD National Institute of Health (NIH), Bethesda, Maryland
Materials: Padmanabhan lab provided the NS2B hydrophilic domain and NS3 protease domain in a noncovalent complex used for the unlinked assay. Control compound aprotinin is obtained from Thermo Scientific (#78432; Waltham, Massachusetts). NS2B-NS3 AMC substrate (Bz-Nle-Lys-Arg-Arg-AMC; Nle-KRR-AMC) purchased from Bachem (#I-1995; Torrance, CA). Ac-VKTGKR-AMC purchased from Genscript or Bachem, Ac-FAAGKR-AMC purchased from Genscript, Ac-GLVKRR-AMC purchased from Genscript, Ac-LKKR-AMC purchased from Genscript. GU AMC unlinked NS2B-NS3 protease qHTS protocol: Briefly, 3 microL of Zika virus unlinked NS2B-NS3 protease (25 nM for linked final concentration), in assay buffer (10 mM Tris-HCl pH 8.0 with 0.01% Tween 20) was dispensed into a 1,536-well solid-bottom black plate (Greiner Bio One, Monroe, NC). Twenty-three nL of compounds (final concentration range 7.28 nM to 114 microM) or control Aprotinin (final concentration range 3.47 nM to 114 microM) were transferred via Wako Pin-tool (Wako Automation, Richmond, VA). Samples were incubated (room temperature, protected from light) for 15 minutes followed by a 1 microL AMC substrate addition of (final concentration of 10 microM; Km = 18.3 µM). Plates were then read immediately on a ViewLux High-throughput CCD imager (PerkinElmer, Waltham, MA) equipped with standard UV fluorescence optics (340(30) nm excitation, 450(20) nm emission) then incubated (room temperature, protected from light) for 15 minutes (~20% conversion). The change in fluorescence intensity over the 15-minute reaction period was normalized against no-inhibitor and no-enzyme controls and the resulting percent inhibition data were fitted to a 4-parameter Hill equation. Aprotinin was used as the intraplate control.
Potency is read from the fitted curve at half-maximal effect.

Row | SMILES | Potency
1 | Cc1c(C)n(Cc2ccc(-c3ccccc3C(=O)O)cc2)c2ccc(C(=O)N[C@@H](C)c3ccc([N+](=O)[O-])cc3)cc12 | 21.5 µM (active)
2 | C[C@@]12O[C@@H](C[C@]1(O)CO)n1c3ccccc3c3c4c(c5c6ccccc6n2c5c31)CNC4=O | 24.1 µM (active)
3 | CCN1CCN(Cc2ccc(-c3cc4c(N[C@H](C)c5ccccc5)ncnc4[nH]3)cc2)CC1 | 49.4 µM (active)
4 | Cc1ccc(C(=O)Nc2cccc(C(F)(F)F)c2)cc1-c1ccc2nc(NCCN3CCOCC3)ncc2c1 | inactive
5 | N#Cc1c(O)c2c(-c3ccc(-c4ccccc4O)cc3)csc2[nH]c1=O | 9.61 µM (active)
6 | O=C(Nc1cc(C(F)(F)F)cc(C(F)(F)F)c1)c1cc(Cl)ccc1O | 49.4 µM (active)
7 | CC(C)c1ccccc1Cc1cc(C(=O)Nc2ccc(S(=O)(=O)c3ccccc3C(C)(C)C)cc2)c(O)c(O)c1O | inactive
8 | Cc1cc(N2CCOCC2)cc2[nH]c(-c3c(NC[C@@H](O)c4cccc(Cl)c4)cc[nH]c3=O)nc12 | inactive
9 | CCN(CC)CCCCNc1ncc2cc(-c3cc(OC)cc(OC)c3)c(NC(=O)NC(C)(C)C)nc2n1 | inactive
10 | CCS(=O)(=O)c1cccc(-c2cc(C(=O)NC3CCN(C)CC3)c(C)c3[nH]c4ncc(C)cc4c23)c1 | 24.1 µM (active)
11 | COc1cc(C(=O)NS(=O)(=O)c2ccccc2C)ccc1Cc1cn(C)c2ccc(NC(=O)OC3CCCC3)cc12 | 17.1 µM (active)
